In publication PMC4336329 (PLoS ONE, 2015):
Hit rate of the full screen: of about 310,000 compounds, about 14,000 (4.5%) showed an effect of 50% or more. Effects have a minus sign here. The list comes from a sample in which strong results are over-represented; it also holds similar structures and randomly drawn compounds.

molecular target: human ether-à-go-go-related gene (hERG) potassium channel (human, UniProt Q12809); experiment: primary screen, population patch clamp on CHO cells stably expressing hERG; higher = less effect of the substance
Sequence (Q12809 whole entry, looked up): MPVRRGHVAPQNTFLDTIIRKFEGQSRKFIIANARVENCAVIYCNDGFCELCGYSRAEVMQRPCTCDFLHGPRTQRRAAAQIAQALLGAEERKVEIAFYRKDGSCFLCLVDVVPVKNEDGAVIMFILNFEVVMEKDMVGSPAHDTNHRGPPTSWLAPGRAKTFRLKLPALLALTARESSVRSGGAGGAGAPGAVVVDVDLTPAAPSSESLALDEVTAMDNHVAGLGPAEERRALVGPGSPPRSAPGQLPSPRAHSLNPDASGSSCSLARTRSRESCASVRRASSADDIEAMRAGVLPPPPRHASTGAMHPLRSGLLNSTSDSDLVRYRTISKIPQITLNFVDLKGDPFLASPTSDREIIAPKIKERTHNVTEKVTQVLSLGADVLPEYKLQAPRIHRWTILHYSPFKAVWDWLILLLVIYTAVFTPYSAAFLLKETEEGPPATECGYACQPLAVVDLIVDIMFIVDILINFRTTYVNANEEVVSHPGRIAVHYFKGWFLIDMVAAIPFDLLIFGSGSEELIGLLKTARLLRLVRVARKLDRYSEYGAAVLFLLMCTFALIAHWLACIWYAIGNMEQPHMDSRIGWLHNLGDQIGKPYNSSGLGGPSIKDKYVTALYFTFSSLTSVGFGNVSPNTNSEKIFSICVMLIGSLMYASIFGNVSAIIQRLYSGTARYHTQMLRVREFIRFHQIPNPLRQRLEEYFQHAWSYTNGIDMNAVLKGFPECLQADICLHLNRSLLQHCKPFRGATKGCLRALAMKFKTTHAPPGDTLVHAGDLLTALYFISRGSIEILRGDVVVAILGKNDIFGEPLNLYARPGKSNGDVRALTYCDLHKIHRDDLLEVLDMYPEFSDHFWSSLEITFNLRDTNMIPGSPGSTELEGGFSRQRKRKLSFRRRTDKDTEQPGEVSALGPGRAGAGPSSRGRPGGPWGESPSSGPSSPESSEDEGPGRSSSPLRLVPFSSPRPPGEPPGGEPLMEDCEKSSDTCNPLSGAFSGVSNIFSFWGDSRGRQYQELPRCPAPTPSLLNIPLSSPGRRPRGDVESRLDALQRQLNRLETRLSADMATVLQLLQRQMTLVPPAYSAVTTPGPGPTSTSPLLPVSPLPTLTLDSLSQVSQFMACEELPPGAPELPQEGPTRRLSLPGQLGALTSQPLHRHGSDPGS
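Further: peak tail current of the secondary pulse compared with the same well before compound.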

SMILES	hERG current change (%, negative = inhibition) at 10uM
Clc1ccc(CSc2cc3c(nn2)-c2ccccc2CC3)cc1	23%
Cc1cc(C(=O)CSc2nc(N)cc(=O)[nH]2)c(C)n1-c1ccc(OC(F)F)cc1	-1.41%
Cc1ccc(-c2c[n+](CC(=O)Nc3ccc(C)cc3C)c3n2CCC3)cc1.[Cl-]	-30.8%
CCc1noc(C)c1C(=O)NNC(=O)c1ccccc1	-1.03%
COc1cccc(N(C(=O)Cn2nnc(-c3cccs3)n2)C(C(=O)NC2CCCCC2)c2ccncc2)c1 (stereo not shown)	8%
CN(CC1CCCN(CCc2ccc(F)cc2)C1)C(=O)CCC(F)(F)F (stereo not shown)	-63%
Cc1cccn2c(=O)c3cc(C(=O)NC4CCCC4)n(C)c3nc12	1.13%
CCn1c(SCC(=O)Nc2cccc(OC)c2)nc2ccccc2c1=O	-47.1%
COc1cccc(C(=O)Nc2cccc(NC(=O)c3ccccc3Cl)c2)c1	-52%
COc1cc(C(=O)OCCCOC(=O)c2cc(OC)c(OC)c(OC)c2)cc(OC)c1OC	0.241%
Cc1ccc(N(CCC#N)C(=O)COC(=O)c2cc(C)oc2C)cc1	-15.3%
O=C(CCCn1c(=O)[nH]c2cc(Cl)ccc2c1=O)NCCCN1CCN(c2ccc(F)cc2)CC1	-64.9%
CCC(C)(C)C1CCc2[nH]nc(C(=O)NC(C)C)c2C1 (stereo not shown)	12.7%
CCNC(=O)COC(=O)c1[nH]c(C)c(C(=O)OC)c1C	8.24%
Cc1nn(-c2nc3ccccc3s2)c(N)c1Sc1ccc(F)cc1	7.4%
CCOc1ccc(OCCSc2nc3ccccc3[nH]2)cc1	-0.985%
COc1ccc(N2CCN(c3oc(COc4ccc(Cl)cc4)nc3C#N)CC2)cc1	-2.55%
CCc1ccc(-n2cc(-c3ccc(F)cc3)[n+]3c2SCCC3)cc1.[Br-]	-71.7%
CCc1ccccc1OCC(=O)OCC(=O)Nc1cc(C)on1	-2.74%
Cc1cc(C)n(CC(=O)NNC(=O)c2cccc(C(F)(F)F)c2)n1	12.7%
CC12CCC(C(=O)N3CCN(c4ncccn4)CC3)(c3nc4ccccc4nc31)C2(C)C (stereo not shown)	-20.2%
Cc1cc(C(=O)Nc2c(F)cc(F)cc2Br)n(-c2ccccc2)n1	16%
O=C(CSc1nc(-c2ccco2)cc(C(F)(F)F)n1)N1CCN(Cc2ccccc2)CC1	-58.8%
CCc1[nH]nc2c1C(C(C)C)C(C#N)=C(N)O2 (stereo not shown)	10.8%
CN1C(=O)OC(C)(C)C1=O	-2.78%
